Our source for the outcome and AC50 values is PubChem BioAssay (EPA / NIEHS).

Experiment [1] can be described thus: CCTE_Shafer_MEA_dev_firing_rate_mean: CCTE's Neural Network Formation Assay for Mean Firing Rate, Shafer Lab (AID 2284031; active means hit-call score of the fitted dose curve at least 0.9, where 1 is the maximum; inactive means score below 0.9). The method in brief: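 Read-out: spike count/recording length, averaged over active electrodes, then AUC across days 5, 7, 9, 12. Rat cortical cultures on MEA; continuous 12-day exposure, media and treatment renewed DIV 5, 9; DMSO baseline.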

Experiment [2] is described as follows: CCTE_Shafer_MEA_dev_per_burst_spike_percent: CCTE's Neural Network Formation Assay for Percent of Spikes in a Burst, Shafer Lab (AID 2284032; active means hit-call score of the fitted dose curve at least 0.9, where 1 is the maximum; inactive means score below 0.9). The procedure, abridged:
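Value is trapezoidal AUC over recordings on days 5, 7, 9 and 12 of the well-mean fraction of spikes falling in single-electrode bursts; rat cortical cultures exposed continuously from plating, treatment renewed DIV 5 and 9, fitted downward against DMSO.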

The nature of experiment [3]: CCTE_Shafer_MEA_dev_active_electrodes_number: CCTE's Neural Network Formation Assay for Number of Active Electrodes, Shafer Lab (AID 2284040). The procedure, abridged: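 Developing rat cortical networks on MEAs, exposed DIV 0–12. Value is the AUC of active-electrode counts (≥5 spikes/min) from days 5, 7, 9, 12, relative to DMSO.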
The next experiment concerns TTR (gene 7276). As to the kind of experiment: CCTE_GLTED_hTTR_0.125uM: CCTE's human Transthyretin (hTTR) Inhibition Assay, with 0.125uM TTR, Great Lakes Toxicology and Ecology Division (GLTED) Lab (AID 2284431; active means hit-call score of the fitted dose curve at least 0.9, where 1 is the maximum; inactive means score below 0.9;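 further: hits lower the fluorescence signal relative to DMSO baseline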). The procedure, abridged: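 Cell-free displacement of ANSA probe from 0.125uM TTR after 2 h incubation with chemical. Fluorescence read at 380 nm excitation/475 nm emission; loss of signal relative to DMSO indicates T4-site displacement.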

For experiment [4], the target named is Peroxisome proliferator-activated receptor gamma (Homo sapiens) (UniProt P37231). As to the kind of experiment: NVS_NR_hPPARg: NovaScreen (NVS) Nuclear Receptor Binding Assay for human Peroxisome Proliferator-activated Receptor gamma (PPARg) (AID 2283370). The method in brief:
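Cell-free fluorescence polarization binding to human PPARg protein, read 2 h after dosing. Primary screen in duplicate at 25 uM, actives followed in concentration series; loss of signal relative to DMSO scored.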

The target in experiment [5] is human Matrix Metalloproteinase-9 (MMP9), MMP9 (gene 4318) (UniProt P14780). As to the kind of experiment: NVS_ENZ_hMMP9: NovaScreen (NVS) Enzymatic Assay for human Matrix Metalloproteinase-9 (MMP9) (AID 2283190).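 Further: cell-free recombinant MMP9 protease activity read by fluorescent substrate signal; active means inhibition seen as loss of fluorescence signal versus DMSO.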 The procedure, abridged: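 Extracted enzyme, fluorescent substrate, 1 h post-dose read. Single conc 25 uM in duplicate, then concentration series for actives. Activity = signal loss relative to DMSO negative control.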

Experiment [6] addresses Nucleoli Translocation, AR (gene 367) (UniProt P10275). As to the kind of experiment: UPITT_HCI_U2OS_AR_TIF2_Nucleoli_Agonist: University of Pittsburgh U2OS Androgen Receptor-Transcriptional Intermediary Factor 2 (AR-TIF2) Agonism High Content Imaging Assay for Nucleoli Translocation (AID 2283998). The procedure, abridged: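 U2OS cells expressing RFP-tagged human AR and GFP-tagged TIF2; red fluorescence in nucleoli quantified by high-content imaging. Primary screen at 20 uM final (0.2% DMSO); concentration-response 0.195–50 uM (0.5% DMSO), fitted upward versus DMSO.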

For experiment [7], the target named is Ratio of Nucleoli Translocation and Cytoplasm, AR (gene 367) (UniProt P10275). As to the kind of experiment: UPITT_HCI_U2OS_AR_TIF2_Nucleoli_Cytoplasm_Ratio_Antagonist: University of Pittsburgh U2OS Androgen Receptor-Transcriptional Intermediary Factor 2 (AR-TIF2) Antagonism High Content Imaging Assay for Ratio of Nucleoli Translocation and Cytoplasm (AID 2283999).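 Further: antagonists lower the DHT-driven ratio of nucleolar to cytoplasmic red signal.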 The method in brief:
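Read-out is the ratio of nucleolar to cytoplasmic AR-RFP fluorescence, imaged by high-content microscopy in U2OS cells coexpressing TIF2-GFP. Single-point 20 uM screen, triplicate confirmation, then 0.195–50 uM dose response; activity referenced to DHT baseline.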

The nature of experiment [8]: CCTE_Deisenroth_5AR_NBTE_donor: CCTE's 5alpha-reductase NanoBRET Target Engagement Assay […], Deisenroth Lab (AID 2284319; active means hit-call score of the fitted dose curve at least 0.9, where 1 is the maximum; inactive means score below 0.9). The settings on record: actives raise or lower the signal. The method in brief:
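Donor NanoLuc luminescence at 460-20 nm is the read-out, serving artifact detection. Transiently expressed SRD5A2-NanoLuc in HEK293T; 5 h total chemical exposure, testosterone tracer added for the final 2 h; fitting bidirectional relative to DMSO baseline.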

The next experiment concerns SRD5A2 (gene 6716). The experiment in a line: CCTE_Deisenroth_5AR_NBTE_ratio: CCTE's 5alpha-reductase NanoBRET Target Engagement Assay - Ratio, Deisenroth Lab (AID 2284322; active means hit-call score of the fitted dose curve at least 0.9, where 1 is the maximum; inactive means score below 0.9). The note with it: actives raise or lower the signal. The method in brief: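 SRD5A2-NanoLuc HEK293T; cmpd 10 nM-29.9 uM, 3 h preinc + testosterone tracer 2 h; NanoBRET ratio 650/460; bidirectional fit vs DMSO.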

The target of experiment [9] is Estrogen receptor (Homo sapiens) (UniProt P03372). As to the kind of experiment: OT_ER_ERaERa_1440: Odyssey Thera (OT) 24-hour HEK293T Protein-Complementation Assay for Estrogen Receptor-alpha/-alpha Homodimer (AID 2283349).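 Further: hits raise fluorescence above DMSO for agonists and antagonists alike.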 The method in brief: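 Cells (HEK293T) carrying the fragment-tagged ERα LBD (aa 310-547) pair are treated with chemical for 24 hours. Nuclear and/or cytoplasmic fluorescence is then quantified on a laser scanning cytometer. Activity is scored as signal gain against DMSO.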

The target is the same in experiment [10]. The experiment in a line: OT_ER_ERaERa_0480: Odyssey Thera (OT) 8-hour HEK293T Protein-Complementation Assay for Estrogen Receptor-alpha/-alpha Homodimer (AID 2283351).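 Further: rise in fluorescence from reassembled reporter fragments on ERα LBD homodimer in nucleus or whole cell.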 The method in brief:
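Read-out: fluorescence intensity rise relative to DMSO, nuclear for agonists, nuclear plus cytoplasmic for antagonists. Construct is the ERα LBD (aa 310-547) homodimer fragment-complementation pair, stably expressed in HEK293T; exposure 8 h.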

The target in experiment [11] is Estrogen receptor (Homo sapiens) + Estrogen receptor beta (Homo sapiens) (UniProt P03372+Q92731). The experiment in a line: OT_ER_ERaERb_1440: Odyssey Thera (OT) 24-hour HEK293T Protein-Complementation Assay for Estrogen Receptor-alpha/-beta Homodimer (AID 2283356).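 Further: heteromer of ER alpha and ER beta binding domains; hits raise reporter fluorescence and both agonists and antagonists give an increase.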 The method in brief:
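HEK293T stably expressing a PCA of ER alpha LBD (aa 310-547) and ER beta LBD (aa 263-489). After 24 h compound exposure, mean fluorescence intensity in nucleus (agonists) or nucleus and cytoplasm (antagonists) measured by laser scanning cytometry versus vehicle.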

Experiment [12] deals with Estrogen receptor (Homo sapiens) (UniProt P03372). The experiment in a line: OT_ERa_GFPERaERE_0480: Odyssey Thera (OT) 8-hour HeLa Transcription Induction Assay for Estrogen Receptor (AID 2283381; active means hit-call score of the fitted dose curve at least 0.9, where 1 is the maximum; inactive means score below 0.9). The procedure, abridged:
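GFP-ERE reporter, HeLa, 8 h exposure. Readout: fluorescence microscopy, high-content image analysis. Fit direction positive vs DMSO negative control.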

Experiment [13] has the same target. The experiment in a line: OT_ERa_GFPERaERE_0120: Odyssey Thera (OT) 2-hour HeLa Transcription Induction Assay for Estrogen Receptor (AID 2283382). The procedure, abridged:
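Fluorescence microscopy read-out: inducible fluorescent protein reporter in HeLa cells, imaged 2 h post-dose. Signal increase over DMSO negative control fitted as single primary endpoint via high content image analysis.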

Experiment [14] concerns the target Androgen Receptor/SRC-1 Co-activator, AR (gene 367) (UniProt P10275). The experiment in a line: OT_AR_ARSRC1_0960: Odyssey Thera (OT) 16-hour HEK293T Protein-Complementation Assay for Androgen Receptor/SRC-1 Co-activator (AID 2283353).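 Further: actives raise the signal above DMSO so potency reflects increased AR and SRC-1 complex.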 The procedure, abridged:
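Readout: 488 nm nuclear-to-cytoplasmic fluorescence ratio from imaging of at least 400 cells per image, 16 h post-dose. Reporter is Venus YFP complementation between AR and SRC-1 fusions, stably expressed in HEK293T; activity scored upward relative to DMSO.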

The target is the same in experiment [15]. The experiment in a line: OT_AR_ARSRC1_0480: Odyssey Thera (OT) 8-hour HEK293T Protein-Complementation Assay for Androgen Receptor/SRC-1 Co-activator (AID 2283354).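 Further: hits raise the complementation signal above DMSO so AC50 marks enhancers.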 The procedure, abridged:
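Split-Venus PCA, stable HEK293T, AR/SRC-1 fusions; 8 h exposure. Readout: 488nm N/C fluorescence ratio, ≥400 cells/image; fitted upward vs DMSO baseline.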

For experiment [16], the target named is Agonist Androgen Response Element (ARE), AR (gene 367) (UniProt P10275). As to the kind of experiment: OT_AR_ARELUC_AG_1440: Odyssey Thera (OT) 24-hour CHO-K1 Luciferase Assay for Agonist Androgen Response Element (ARE) (AID 2283379). The procedure, abridged:
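Gain-of-signal reporter endpoint: cells (CHO-K1, hamster) are treated 24 h, luciferin/ATP reagent added, and luminescence compared with DMSO baseline.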

For the next experiment, the target named is AR (gene 367) (UniProt P10275). As to the kind of experiment: ACEA_AR_antagonist_80hr: ACEA Biosciences xCELLigence Real-Time Cell Analysis on Androgen Receptor Antagonism for Proliferation (AID 2283787).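 Further: 22Rv1 human prostate cancer cells with growth followed by electrical impedance; hits lower the impedance growth signal relative to DMSO.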 The procedure, abridged:
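Measures real-time proliferation of 22Rv1 prostate cancer cells by electrode impedance at 80 hours after dosing. Test articles ran at eight concentrations (1:4 steps, top 100 uM final) in biological duplicate.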

The target in experiment [17] is Cytochrome P450 2C19 (Homo sapiens) (UniProt P33261). As to the kind of experiment: NVS_ADME_hCYP2C19: NovaScreen (NVS) CYP450-related Enzyme Activity (ADME) Assay for human CYP2C19 (AID 2283113).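 Further: potency for inhibition seen as loss of fluorescent signal.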 The method in brief: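 Cell-free recombinant human CYP2C19 from insect cells, fluorescent substrate; activity read by fluorescence intensity 1 h after dosing. Primary screen in duplicate at 10 uM; actives retested in concentration series. Signal loss versus acetonitrile negative control.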

SMILES strings stand for the structures. Results filed as inconclusive are left out. Some compounds were tested as several samples or in several runs, with calls that do not always agree. Calls of active or inactive are those of the source. How the source made its calls, unless noted: active means hit-call score of the fitted dose curve at least 0.9, where 1 is the maximum; inconclusive means response in the unintended direction; inactive means score below 0.9.

Estrogen receptor (Homo sapiens) + Estrogen receptor beta (Homo sapiens), sequence (P03372 whole entry, looked up, the tested form may be a part): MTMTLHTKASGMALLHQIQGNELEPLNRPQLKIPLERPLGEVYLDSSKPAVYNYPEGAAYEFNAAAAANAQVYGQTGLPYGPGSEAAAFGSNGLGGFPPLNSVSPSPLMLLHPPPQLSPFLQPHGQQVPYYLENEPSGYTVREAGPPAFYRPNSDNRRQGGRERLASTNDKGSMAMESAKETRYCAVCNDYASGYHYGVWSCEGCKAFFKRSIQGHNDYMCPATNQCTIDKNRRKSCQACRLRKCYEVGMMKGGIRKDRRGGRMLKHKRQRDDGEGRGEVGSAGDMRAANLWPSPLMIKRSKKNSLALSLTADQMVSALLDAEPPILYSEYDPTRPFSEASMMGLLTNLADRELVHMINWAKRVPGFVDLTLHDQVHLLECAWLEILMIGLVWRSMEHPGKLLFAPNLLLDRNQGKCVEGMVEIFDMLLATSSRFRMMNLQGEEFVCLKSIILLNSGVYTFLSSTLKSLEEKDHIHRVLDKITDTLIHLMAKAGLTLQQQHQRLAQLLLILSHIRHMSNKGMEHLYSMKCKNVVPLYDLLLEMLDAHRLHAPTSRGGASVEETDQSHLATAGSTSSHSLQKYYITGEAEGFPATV
Estrogen receptor (Homo sapiens) + Estrogen receptor beta (Homo sapiens), sequence (Q92731 whole entry, looked up, the tested form may be a part): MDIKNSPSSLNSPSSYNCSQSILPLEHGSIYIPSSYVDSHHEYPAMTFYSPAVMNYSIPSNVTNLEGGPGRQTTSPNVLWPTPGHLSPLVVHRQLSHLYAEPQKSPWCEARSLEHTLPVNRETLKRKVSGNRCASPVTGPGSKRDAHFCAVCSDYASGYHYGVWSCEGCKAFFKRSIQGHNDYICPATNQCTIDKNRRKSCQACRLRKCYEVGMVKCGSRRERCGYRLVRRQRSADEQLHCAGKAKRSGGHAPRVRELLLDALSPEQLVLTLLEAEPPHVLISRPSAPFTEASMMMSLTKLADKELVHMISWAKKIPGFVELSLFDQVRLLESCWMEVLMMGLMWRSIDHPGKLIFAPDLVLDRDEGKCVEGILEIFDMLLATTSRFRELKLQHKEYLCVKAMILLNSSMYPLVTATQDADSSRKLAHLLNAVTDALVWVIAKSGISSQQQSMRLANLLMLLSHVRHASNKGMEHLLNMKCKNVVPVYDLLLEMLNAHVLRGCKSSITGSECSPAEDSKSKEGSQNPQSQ
Estrogen receptor (Homo sapiens), sequence (P03372 whole entry, looked up, the tested form may be a part): as the sequence (P03372 whole entry, looked up, the tested form may be a part) above
Peroxisome proliferator-activated receptor gamma (Homo sapiens), sequence (P37231 whole entry, looked up): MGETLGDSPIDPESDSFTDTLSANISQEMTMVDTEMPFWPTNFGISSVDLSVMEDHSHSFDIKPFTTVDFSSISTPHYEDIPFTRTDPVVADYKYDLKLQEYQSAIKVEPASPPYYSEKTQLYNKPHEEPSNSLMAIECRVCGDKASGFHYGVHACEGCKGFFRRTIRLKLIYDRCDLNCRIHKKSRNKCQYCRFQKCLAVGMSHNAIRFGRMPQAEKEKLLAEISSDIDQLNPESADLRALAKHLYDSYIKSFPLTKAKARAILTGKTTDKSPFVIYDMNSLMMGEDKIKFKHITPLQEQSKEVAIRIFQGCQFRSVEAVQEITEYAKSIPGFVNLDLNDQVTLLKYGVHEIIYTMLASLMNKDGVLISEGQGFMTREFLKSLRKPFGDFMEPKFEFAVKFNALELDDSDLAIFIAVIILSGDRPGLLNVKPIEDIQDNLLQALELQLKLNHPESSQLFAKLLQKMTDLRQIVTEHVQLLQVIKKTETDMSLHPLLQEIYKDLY
human Matrix Metalloproteinase-9 (MMP9), MMP9 (gene 4318), sequence (P14780 whole entry, looked up): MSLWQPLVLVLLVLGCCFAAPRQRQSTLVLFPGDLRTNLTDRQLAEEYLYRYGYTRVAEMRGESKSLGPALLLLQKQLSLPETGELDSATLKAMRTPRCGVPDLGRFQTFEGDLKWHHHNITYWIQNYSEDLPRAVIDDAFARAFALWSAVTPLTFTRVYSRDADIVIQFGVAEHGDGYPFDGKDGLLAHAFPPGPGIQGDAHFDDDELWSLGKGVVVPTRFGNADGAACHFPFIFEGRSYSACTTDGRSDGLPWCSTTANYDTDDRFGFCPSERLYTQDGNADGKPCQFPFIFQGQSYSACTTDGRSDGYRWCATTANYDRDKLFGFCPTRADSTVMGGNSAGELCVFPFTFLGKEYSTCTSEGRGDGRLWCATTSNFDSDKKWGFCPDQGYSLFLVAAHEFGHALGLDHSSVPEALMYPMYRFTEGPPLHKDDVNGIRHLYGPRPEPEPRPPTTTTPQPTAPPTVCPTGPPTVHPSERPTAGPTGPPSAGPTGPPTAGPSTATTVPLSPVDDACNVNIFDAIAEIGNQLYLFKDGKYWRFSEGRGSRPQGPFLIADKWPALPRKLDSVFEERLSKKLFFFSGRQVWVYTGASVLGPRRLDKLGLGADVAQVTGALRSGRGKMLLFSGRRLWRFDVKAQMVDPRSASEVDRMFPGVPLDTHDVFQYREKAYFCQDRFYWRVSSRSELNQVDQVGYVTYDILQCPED
Agonist Androgen Response Element (ARE), AR (gene 367), sequence (P10275 whole entry, looked up): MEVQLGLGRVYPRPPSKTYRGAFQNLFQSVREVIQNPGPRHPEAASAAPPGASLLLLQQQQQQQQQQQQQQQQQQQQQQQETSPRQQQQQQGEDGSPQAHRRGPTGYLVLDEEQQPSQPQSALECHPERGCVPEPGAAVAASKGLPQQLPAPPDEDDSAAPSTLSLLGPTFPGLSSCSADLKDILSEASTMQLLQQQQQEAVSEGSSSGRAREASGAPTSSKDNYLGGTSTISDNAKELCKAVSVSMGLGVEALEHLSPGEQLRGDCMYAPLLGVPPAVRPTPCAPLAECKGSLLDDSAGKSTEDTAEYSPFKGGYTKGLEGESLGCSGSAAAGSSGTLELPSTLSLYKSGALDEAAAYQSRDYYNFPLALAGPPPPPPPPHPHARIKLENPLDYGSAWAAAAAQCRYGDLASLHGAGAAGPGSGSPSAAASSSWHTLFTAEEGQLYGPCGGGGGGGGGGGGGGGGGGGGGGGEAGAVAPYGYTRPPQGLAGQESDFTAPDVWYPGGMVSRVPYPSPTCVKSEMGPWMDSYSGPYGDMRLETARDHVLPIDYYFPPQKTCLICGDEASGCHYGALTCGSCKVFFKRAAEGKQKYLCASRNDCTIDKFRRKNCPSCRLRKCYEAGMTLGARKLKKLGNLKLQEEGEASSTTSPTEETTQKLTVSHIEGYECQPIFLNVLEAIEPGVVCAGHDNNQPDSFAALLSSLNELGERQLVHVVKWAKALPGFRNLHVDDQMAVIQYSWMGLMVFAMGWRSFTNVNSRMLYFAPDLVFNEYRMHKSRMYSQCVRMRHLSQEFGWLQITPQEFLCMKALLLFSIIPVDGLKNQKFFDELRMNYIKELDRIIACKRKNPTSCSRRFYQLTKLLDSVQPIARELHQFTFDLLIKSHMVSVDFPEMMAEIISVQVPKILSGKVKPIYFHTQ
AR (gene 367), sequence (P10275 whole entry, looked up): as above
Ratio of Nucleoli Translocation and Cytoplasm, AR (gene 367), sequence (P10275 whole entry, looked up): as above
Androgen Receptor/SRC-1 Co-activator, AR (gene 367), sequence (P10275 whole entry, looked up, the tested form may be a part): as the sequence (P10275 whole entry, looked up) above
Nucleoli Translocation, AR (gene 367), sequence (P10275 whole entry, looked up): as above

With `CNC(=N[N+](=O)[O-])NCC1CCOC1` (stereo not drawn), the molecule was called inactive in experiment [1], in experiment [2] and in experiment [3].
Take `Nc1cc(Cl)cc(Cl)c1`: the AC50 in the experiment with TTR (gene 7276) was 6.93 µM (active).
On to `CC(C)[C@@H](C(=O)O[C@@H](C#N)c1cccc(Oc2ccccc2)c1)c1ccc(Cl)cc1`, for which the outcome in [4] was inactive.
For the molecule `CCOP(=O)(OCC)Oc1ccc([N+](=O)[O-])cc1`, the concentration at half-maximal activity (AC50) in the experiment on TTR (gene 7276) was 5.87 µM (active).
Turning to `CCC[N+](=O)[O-]`, the AC50 in [5] was 6.06 µM (active).
As to `CNC(=O)Oc1cc(C)c(SC)c(C)c1`, the AC50 in [6] is 50 µM (active). Moreover, the molecule was classed as inactive in experiment [6] and in experiment [7].
`C=CC(=O)OCC(CC)CCCC` (stereo not drawn): the molecule was classed as inactive (in [8]; in the experiment on SRD5A2 (gene 6716)).
As to `C[N+](=O)[O-]`, the AC50 in experiment [5] is 1.45 µM (active).
Take `CC(C)CCCCCCCOP(=O)(Oc1ccccc1)Oc1ccccc1`: the outcome in experiment [1], in [2] and in [3] was inactive.
On to `CCOP(=O)(OCC)OCC`, for which the AC50 in experiment [5] is 5.9 µM (active).
Regarding `CC(C)CCCCCCCOC(=O)c1ccccc1C(=O)OCCCCCCCC(C)C`, the AC50 in experiment [5] is 10.9 µM (active).
With `Oc1cc(Cl)ccc1Cl`, the result (in [8]; in the experiment on SRD5A2 (gene 6716)) was inactive. Further, the AC50 in the experiment with TTR (gene 7276) was 1.17 µM (active).
As to `CN(C)CCC#N`, the AC50 in experiment [5] is 9.19 µM (active).
In the case of `Cc1cc(C)c(C2=C(OC(=O)CC(C)(C)C)C3(CCCC3)OC2=O)c(C)c1`, the molecule was classed as inactive in [9], in experiment [10], in experiment [11], in experiment [4], in experiment [12] and in experiment [13].
Turning to `c1ccc2c(c1)CCCC2`, the molecule was classed as inactive in experiment [9], in [10], in experiment [14], in [15], in experiment [11] and in experiment [16]. For the same molecule, the result (in experiment [12]; in [13]; with AR (gene 367)) was inactive.
Turning to `O=CNC(N1CCN(C(NC=O)C(Cl)(Cl)Cl)CC1)C(Cl)(Cl)Cl` (stereo not drawn), the AC50 in experiment [17] is 5.96 µM (active). In addition, the call in experiment [9], in experiment [10], in experiment [14], in [15], in experiment [11] and in experiment [16] was inactive. Further, the molecule was classed as inactive (in experiment [12]; in [13]; with AR (gene 367); in experiment [6]; in experiment [7]).
Regarding `Nc1ccc(Cl)c(Cl)c1`, in the experiment on TTR (gene 7276), the AC50 is 18.3 µM (active).
`CC(=O)C=Cc1ccccc1`: the molecule was called inactive in experiment [4].
With `COC(C)(C)CCC[C@H](C)C/C=C/C(C)=C/C(=O)OC(C)C`, in experiment [17], the AC50 was 0.992 µM (active).
Take `O=C(NCNC(=O)NC1C(=O)NC(=O)N1CO)NC1C(=O)NC(=O)N1CO` (stereo not drawn): the result (in [14]; in experiment [15]; in experiment [16]; with AR (gene 367); in [6]) was inactive. In experiment [7], the AC50 is 50 µM (active).
